This passage reports binding signal results from paper PMC9911399, “Two distinct binding modes provide the RNA-binding protein RbFox with extraordinary sequence specificity”.

T1: RBFOX1 RRM (Homo sapiens, UniProt Q9NWB1 109-208)
T1 sequence: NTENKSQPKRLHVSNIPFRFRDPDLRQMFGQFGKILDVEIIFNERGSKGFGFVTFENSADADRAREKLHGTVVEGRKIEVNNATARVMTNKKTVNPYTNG

B1: GUGGCCC (DNA:RNA)
RNA: GGGAGACCGGAAUUCAGAUUGUCCGUGGCCCUUAAAUCCCGUCGUAGCCACCA
DNA 1: CAATCTGAATTCCGGTCTCCC
DNA 2: TGGTGGCTACGACGGGATT
B2: CGGGGUG (DNA:RNA)
RNA: B1 RNA with G25C, U26G, C29G, C30U, C31G
DNA 1: CAATCTGAATTCCGGTCTCCC
DNA 2: TGGTGGCTACGACGGGATT
B3: GGGGGUG (DNA:RNA)
RNA: B1 RNA with U26G, C29G, C30U, C31G
DNA 1: CAATCTGAATTCCGGTCTCCC
DNA 2: TGGTGGCTACGACGGGATT
B4: GGGUGUG (DNA:RNA)
RNA: B1 RNA with U26G, G28U, C29G, C30U, C31G
DNA 1: CAATCTGAATTCCGGTCTCCC
DNA 2: TGGTGGCTACGACGGGATT
B5: ACGGGUG (DNA:RNA)
RNA: B1 RNA with G25A, U26C, C29G, C30U, C31G
DNA 1: CAATCTGAATTCCGGTCTCCC
DNA 2: TGGTGGCTACGACGGGATT
B6: GGGUGGU (DNA:RNA)
RNA: B1 RNA with U26G, G28U, C29G, C30G, C31U
DNA 1: CAATCTGAATTCCGGTCTCCC
DNA 2: TGGTGGCTACGACGGGATT
B7: GGGUGUC (DNA:RNA)
RNA: B1 RNA with U26G, G28U, C29G, C30U
DNA 1: CAATCTGAATTCCGGTCTCCC
DNA 2: TGGTGGCTACGACGGGATT
B8: CGGGUGG (DNA:RNA)
RNA: B1 RNA with G25C, U26G, C29U, C30G, C31G
DNA 1: CAATCTGAATTCCGGTCTCCC
DNA 2: TGGTGGCTACGACGGGATT
B9: CCGGGUG (DNA:RNA)
RNA: B1 RNA with G25C, U26C, C29G, C30U, C31G
DNA 1: CAATCTGAATTCCGGTCTCCC
DNA 2: TGGTGGCTACGACGGGATT
B10: GGGGUGG (DNA:RNA)
RNA: B1 RNA with U26G, C29U, C30G, C31G
DNA 1: CAATCTGAATTCCGGTCTCCC
DNA 2: TGGTGGCTACGACGGGATT
B11: CUGGACU (DNA:RNA)
RNA: B1 RNA with G25C, C29A, C31U
DNA 1: CAATCTGAATTCCGGTCTCCC
DNA 2: TGGTGGCTACGACGGGATT
B12: AUUAGUU (DNA:RNA)
RNA: B1 RNA with G25A, G27U, G28A, C29G, C30U, C31U
DNA 1: CAATCTGAATTCCGGTCTCCC
DNA 2: TGGTGGCTACGACGGGATT
B13: UACCGUC (DNA:RNA)
RNA: B1 RNA with G25U, U26A, G27C, G28C, C29G, C30U
DNA 1: CAATCTGAATTCCGGTCTCCC
DNA 2: TGGTGGCTACGACGGGATT
B14: ACUAUCA (DNA:RNA)
RNA: B1 RNA with G25A, U26C, G27U, G28A, C29U, C31A
DNA 1: CAATCTGAATTCCGGTCTCCC
DNA 2: TGGTGGCTACGACGGGATT
B15: UGGGUGG (DNA:RNA)
RNA: B1 RNA with G25U, U26G, C29U, C30G, C31G
DNA 1: CAATCTGAATTCCGGTCTCCC
DNA 2: TGGTGGCTACGACGGGATT
B16: GUCGUUC (DNA:RNA)
RNA: B1 RNA with G27C, C29U, C30U
DNA 1: CAATCTGAATTCCGGTCTCCC
DNA 2: TGGTGGCTACGACGGGATT
B17: GUGUGCG (DNA:RNA)
RNA: B1 RNA with G28U, C29G, C31G
DNA 1: CAATCTGAATTCCGGTCTCCC
DNA 2: TGGTGGCTACGACGGGATT
B18: UUGGGGG (DNA:RNA)
RNA: B1 RNA with G25U, C29G, C30G, C31G
DNA 1: CAATCTGAATTCCGGTCTCCC
DNA 2: TGGTGGCTACGACGGGATT
B19: GUGCGUG (DNA:RNA)
RNA: B1 RNA with G28C, C29G, C30U, C31G
DNA 1: CAATCTGAATTCCGGTCTCCC
DNA 2: TGGTGGCTACGACGGGATT
B20: UUGCGUG (DNA:RNA)
RNA: B1 RNA with G25U, G28C, C29G, C30U, C31G
DNA 1: CAATCTGAATTCCGGTCTCCC
DNA 2: TGGTGGCTACGACGGGATT
B21: UUGCGUC (DNA:RNA)
RNA: B1 RNA with G25U, G28C, C29G, C30U
DNA 1: CAATCTGAATTCCGGTCTCCC
DNA 2: TGGTGGCTACGACGGGATT
B22: CCGUGCG (DNA:RNA)
RNA: B1 RNA with G25C, U26C, G28U, C29G, C31G
DNA 1: CAATCTGAATTCCGGTCTCCC
DNA 2: TGGTGGCTACGACGGGATT
B23: UUGGGUG (DNA:RNA)
RNA: B1 RNA with G25U, C29G, C30U, C31G
DNA 1: CAATCTGAATTCCGGTCTCCC
DNA 2: TGGTGGCTACGACGGGATT
B24: CGUGUCC (DNA:RNA)
RNA: B1 RNA with G25C, U26G, G27U, C29U
DNA 1: CAATCTGAATTCCGGTCTCCC
DNA 2: TGGTGGCTACGACGGGATT
B25: UUGUGUG (DNA:RNA)
RNA: B1 RNA with G25U, G28U, C29G, C30U, C31G
DNA 1: CAATCTGAATTCCGGTCTCCC
DNA 2: TGGTGGCTACGACGGGATT
B26: UUGUCCC (DNA:RNA)
RNA: B1 RNA with G25U, G28U
DNA 1: CAATCTGAATTCCGGTCTCCC
DNA 2: TGGTGGCTACGACGGGATT
B27: CUUGUCC (DNA:RNA)
RNA: B1 RNA with G25C, G27U, C29U
DNA 1: CAATCTGAATTCCGGTCTCCC
DNA 2: TGGTGGCTACGACGGGATT
B28: UUGGGAA (DNA:RNA)
RNA: B1 RNA with G25U, C29G, C30A, C31A
DNA 1: CAATCTGAATTCCGGTCTCCC
DNA 2: TGGTGGCTACGACGGGATT
B29: UCUCAAU (DNA:RNA)
RNA: GGGAGACCGGAAUUCAGAUUGUCCUCUCAAUUUAAAUCCCGUCGUAGCCACCA
DNA 1: CAATCTGAATTCCGGTCTCCC
DNA 2: TGGTGGCTACGACGGGATT
B30: CGUCACC (DNA:RNA)
RNA: B29 RNA with U25C, C26G, A30C, U31C
DNA 1: CAATCTGAATTCCGGTCTCCC
DNA 2: TGGTGGCTACGACGGGATT
B31: GACAUGU (DNA:RNA)
RNA: B1 RNA with U26A, G27C, G28A, C29U, C30G, C31U
DNA 1: CAATCTGAATTCCGGTCTCCC
DNA 2: TGGTGGCTACGACGGGATT

Numbering of substitutions follows the chain as printed; changes in the protein carry UniProt numbers. The full ranking holds about 16,000 sequences; the median of “ka relative to ugcaugu” is about 0.0091, and the highest 2% start at about 0.032. This is one part of a sample in which the highest values are shown more often than they occur.

This test concerns the target T1, RBFOX1 RRM. The experiment in a line: EMSA; HiTS-Eq, 1 nM pool, 10 min; buffer printed only for the single-RNA assays: 10 mM Tris pH 7.5, 150 mM NaCl, 3.4 mM EDTA, 0.001% NP-40, 30 C. The conditions noted are these: tags: His6 N-terminal (pET28a); label: 5' 32P. The essentials:
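These values rest on relative association constants, computed from read-count changes of each RNA species versus the control reaction and normalised to the cognate motif. Reads came from free RNA recovered by 8% native PAGE after purified RbFox RRM (wild type or mutant) at increasing concentrations was equilibrated for 10 min in 50 µL with 1 nM of a 5′-radiolabelled pool with 7 randomized nucleotides and DNA-annealed flanks.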
A general note: Mobility shift assays separate free from complexed probe on a gel.
On to B1, for which the binding signal is 0.0179 KA relative to UGCAUGU.

With B2, the binding signal is 0.0399 KA relative to UGCAUGU.

As for B3, the binding signal is 0.0397 KA relative to UGCAUGU.

With B4, the binding signal was 0.0275 KA relative to UGCAUGU.

For B5, the binding signal was 0.0185 KA relative to UGCAUGU.

With B6, the binding signal was 0.0199 KA relative to UGCAUGU.

Regarding B7, the binding signal is 0.0216 KA relative to UGCAUGU.

On to B8, for which the binding signal was 0.0171 KA relative to UGCAUGU.

With B9, the binding signal was 0.0271 KA relative to UGCAUGU.

B10: the binding signal was 0.0333 KA relative to UGCAUGU.

On to B11, for which the binding signal was 0.00842 KA relative to UGCAUGU.

As for B12, the binding signal is 0.00711 KA relative to UGCAUGU.

Take B13: the binding signal was 0.0072 KA relative to UGCAUGU.

With B14, the binding signal is 0.00217 KA relative to UGCAUGU.

In the case of B15, the binding signal was 0.0279 KA relative to UGCAUGU.

As for B16, the binding signal was 0.0139 KA relative to UGCAUGU.

With B17, the binding signal was 0.0191 KA relative to UGCAUGU.

With B18, the binding signal is 0.0118 KA relative to UGCAUGU.

Turning to B19, the binding signal was 0.0481 KA relative to UGCAUGU.

Consider B20, for which the binding signal is 0.0447 KA relative to UGCAUGU.

Take B21: the binding signal was 0.0198 KA relative to UGCAUGU.

B22: the binding signal is 0.0124 KA relative to UGCAUGU.

Turning to B23, the binding signal was 0.0408 KA relative to UGCAUGU.

Consider B24, for which the binding signal was 0.00858 KA relative to UGCAUGU.

Consider B25, for which the binding signal is 0.0403 KA relative to UGCAUGU.

For B26, the binding signal was 0.0102 KA relative to UGCAUGU.

Take B27: the binding signal is 0.0101 KA relative to UGCAUGU.

B28: the binding signal was 0.0102 KA relative to UGCAUGU.

Turning to B29, the binding signal was 0.0038 KA relative to UGCAUGU.

For the molecule B30, the binding signal was 0.00293 KA relative to UGCAUGU.

On to B31, for which the binding signal is 0.0153 KA relative to UGCAUGU.
